Results filed as inconclusive are left out. Where a call stands in place of a potency, no number is given. Calls of active or inactive are those of the source. Calls follow the shape of the dose curve; as a rule, active = well fitted curve in the direction sought with a large enough effect; inconclusive = small, poorly fitted or top-dose-only effect, or another doubt; inactive = no such curve, though single readings can be large; an effect the other way counts as inactive or inconclusive.
Experiments:
[1] = biological target: Glucagon-like peptide 1 receptor (Homo sapiens) (UniProt P43220); assay: qHTS of GLP-1 Receptor Agonists: LOPAC Validation (AID 624148); settings: GLP-1R agonist cell assay; series mostly up to 46.1 µM;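 also: luminescence from a luciferase reporter switched on by cAMP; higher luminescence signal means agonism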
Sequence of Glucagon-like peptide 1 receptor (Homo sapiens) (P43220 whole entry, looked up): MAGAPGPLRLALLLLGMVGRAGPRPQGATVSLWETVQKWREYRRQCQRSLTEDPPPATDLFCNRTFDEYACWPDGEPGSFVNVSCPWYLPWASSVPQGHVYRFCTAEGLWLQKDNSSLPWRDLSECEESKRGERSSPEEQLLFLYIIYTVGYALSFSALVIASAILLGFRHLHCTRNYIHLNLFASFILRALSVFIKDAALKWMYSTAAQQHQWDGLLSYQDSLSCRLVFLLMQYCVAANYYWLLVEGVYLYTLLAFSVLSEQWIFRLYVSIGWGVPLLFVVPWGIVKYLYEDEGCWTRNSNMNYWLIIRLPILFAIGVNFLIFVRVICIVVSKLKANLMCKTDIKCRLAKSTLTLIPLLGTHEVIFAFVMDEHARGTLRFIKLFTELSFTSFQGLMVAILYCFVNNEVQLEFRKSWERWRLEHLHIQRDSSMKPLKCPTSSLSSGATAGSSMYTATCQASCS
Summary of the method: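 Agonism scored as increased luciferase luminescence driven by cAMP in HEK293 clones carrying GLP-1R. Cells settled 12 hours, received compound for 4-6 hr at 37 deg C, 5% CO2, and were read after 12 min detection reagent at RT.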

[2] = qHTS of Nrf2 Activators: LOPAC Validation (AID 624149); settings: Nrf2/ARE reporter cell assay; series mostly up to 46.1 µM
Summary of the method: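 Following overnight seeding in 5% FBS OPTI-MEM, AREc32_Fluc cells receive compounds for a 24 hr incubation at 37 deg C with 5% CO2. Steady-Glo is added, and after 30 min at RT luminescence is recorded.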

[3] = HTS Assay for Allosteric Antagonists of the Human D2 Dopamine Receptor: Hit Validation in HTRF (AID 624455); settings: Cells stably expressing D1 dopamine receptor, inhibition mode; series mostly up to 46.1 µM;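 also: stable D1 dopamine receptor cell line scored for blocking the D1 response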
Summary of the method: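 Validation of hits used D1 receptor stably expressed in cells with HTRF detection of response inhibition; origin screen measured calcium flux following EC80 dopamine in a force-coupled, inducible Hek293 Trex D2 cell line.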

Compound	outcome [1]	outcome [2]	Potency [3]
CN(C)CCCN1c2ccccc2Sc2ccccc21	inactive	inactive	inactive
COCC(=O)O[C@]1(CCN(C)CCCc2nc3ccccc3[nH]2)CCc2cc(F)ccc2[C@@H]1C(C)C	inactive	inactive	inactive
CN(C)CCN(Cc1cccs1)c1ccccn1	inactive	inactive	inactive
COCCCC/C(=N\OCCN)c1ccc(C(F)(F)F)cc1	inactive	inactive	inactive
CCCN1C[C@H](CSC)C[C@@H]2c3cccc4[nH]cc(c34)C[C@H]21	inactive	inactive	
CCN(CC)CCNC(=O)c1cc(S(C)(=O)=O)ccc1OC	inactive	inactive	inactive
NC(=O)c1ncn([C@@H]2O[C@H](CO)[C@@H](O)[C@H]2O)c1O	inactive	inactive	inactive
NCCCNCCSP(=O)(O)O	inactive	inactive	inactive
O=C1NCN(c2ccccc2)C12CCN(CCCC(c1ccc(F)cc1)c1ccc(F)cc1)CC2	inactive	inactive	inactive
CCc1c(C)[nH]c2c1C(=O)C(CN1CCOCC1)CC2 (centres undefined)	inactive	inactive	inactive
c1cnc(N2CCN(Cc3ccc4c(c3)OCO4)CC2)nc1	inactive	inactive	inactive
COc1ccc([C@@H]2Sc3ccccc3N(CCN(C)C)C(=O)[C@@H]2OC(C)=O)cc1	inactive	inactive	inactive
CN(C)CCOC(=O)COc1ccc(Cl)cc1	inactive	inactive	inactive
CCN1CCC[C@H]1CNC(=O)c1c(O)c(Cl)cc(Cl)c1OC	inactive	inactive	inactive
Cc1ccc(Cl)c(Nc2ccccc2C(=O)O)c1Cl	inactive	inactive	inactive

From PubChem BioAssay (NCATS)
